This is a sample that favours compounds with a hit; in the whole collection about 3.2% have one here.
sPLA2-III inh: Inhibits HGIII-sPLA2 liposome hydrolysis, primary screen; inhibition, % at 12.2 µM; QFRET BODIPY PC-A2 liposome hydrolysis, fluorescence; 370,000 compounds, 0.56% hits;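 active = inhibition above mean plus 3 SD of compounds lying within the high and low control bounds, cut at about 19% in these data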
Target sequence (Q9NZ20 whole entry, looked up): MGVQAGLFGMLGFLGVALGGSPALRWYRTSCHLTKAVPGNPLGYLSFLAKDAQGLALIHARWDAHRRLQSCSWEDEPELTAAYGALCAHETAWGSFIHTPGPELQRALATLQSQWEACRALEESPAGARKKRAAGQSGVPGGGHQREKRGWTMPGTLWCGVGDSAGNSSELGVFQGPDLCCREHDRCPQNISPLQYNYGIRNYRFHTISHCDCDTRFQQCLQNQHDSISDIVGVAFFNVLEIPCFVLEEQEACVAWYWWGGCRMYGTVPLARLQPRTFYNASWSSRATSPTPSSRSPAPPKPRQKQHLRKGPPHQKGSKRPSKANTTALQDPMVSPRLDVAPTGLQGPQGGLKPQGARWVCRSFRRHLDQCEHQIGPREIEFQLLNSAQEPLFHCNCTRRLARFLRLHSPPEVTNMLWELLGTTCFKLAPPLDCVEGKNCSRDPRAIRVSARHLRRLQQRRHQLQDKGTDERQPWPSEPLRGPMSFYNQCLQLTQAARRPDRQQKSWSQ
bovine MsrA act: activators of bovine methionine sulfoxide reductase A; purified bovine MsrA, absorbance read-out; activation, % at 10.6 µM; 360,000 compounds, 0.3% hits; in the data active = activation above about 7.5%
PG9 Ab binder: small molecules binding HIV-1 gp120 antibody PG9; 360,000 compounds, 0.43% hits; TR-FRET gp120-PG9 antibody binding; inhibition, % at 6.7 µM; in the data active = inhibition above about 8.5%
MsrA inh: inhibits bovine methionine sulfoxide reductase A; purified bovine MsrA, absorbance read-out; inhibition, % at 15.5 µM; 360,000 compounds, 0.75% hits; in the data active = inhibition above about 4.5%
rCAG RNA binder: r(CAG) repeat RNA binding; AID 651821; 370,000 compounds, 1.3% hits; TO-PRO-1 dye displacement fluorescence; inhibition, % at 3 µM;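 active = inhibition above the plate cutoff, the mean of all test compounds on that plate plus 3 SD, cut at about 35% in these data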;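 note: higher means more dye released from RNA so lower well fluorescence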
MsrA act confirm: bovine methionine sulfoxide reductase A activation confirmed. 1,000 compounds, 12% hits. purified bovine MsrA, absorbance read-out. shares compounds with bovine MsrA act. activation, % at 10.6 µM; in the data active = activation above about 4%;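 note: enzyme coupled to thioredoxin and thioredoxin reductase with NADPH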
Each line names hits and unclear results; the compound was inactive in the other large screens (follow-up assays come after a bar, where shown).

CCCc1cc(=O)oc2c(CN3CCN(C)CC3)c(O)c(Cl)cc12	bovine MsrA act 13.2 | MsrA act confirm inactive
Cc1cccc(C)c1NC(=O)N1CCC(n2cnc3ccccc32)CC1	none
CN(Cc1ccccc1)C(=O)c1csc([C@H]2C[C@H](O)[C@@H](CO)O2)n1	none
CCOC(=O)C1=C(C)N(C)C(=O)NC1c1c(C)nn(-c2ccc(C)cc2)c1Cl (centres undefined)	bovine MsrA act 13 | MsrA act confirm inactive
NC(=S)Nc1ccc2c(c1)OCO2	bovine MsrA act 15 | MsrA act confirm inactive
CCCC/C(=N\NC(=O)c1ccc(Br)o1)c1ccccc1	none
c1ccc2c(c1)nc(Nc1ccc3c(c1)OCO3)c1nnnn12	none
CCN(CC)C(=O)CN1C(=O)C2CCCCN2C(=O)c2ccccc21 (centres undefined)	none (no result: bovine MsrA act, PG9 Ab binder, MsrA inh)
CCCCCCCCN1C(=O)[C@@H](CC(=O)NCCCN2CCCC2=O)C[C@@]2(C(=O)OC)C1=C[C@H](C(C)(C)C)O[C@@H]2C	none (no result: bovine MsrA act)
CCc1c(-c2ccccc2Br)ncn1CCc1ccccc1OC	none (no result: bovine MsrA act)
O=C(/C=C/c1ccccc1)C1=C(O)C(=O)N(CCO)C1c1cccc([N+](=O)[O-])c1 (centres undefined)	bovine MsrA act 9.9 | MsrA act confirm inactive
Cc1nc(SCC(=O)NCc2ccco2)c2oc3ccccc3c2n1	none
COc1cc(OC)cc(C(=O)NC2CCN(CC(=O)Nc3cccc4ccccc34)CC2)c1	bovine MsrA act 8.9 | MsrA act confirm inactive
O=C(O)CSc1nnc(Cn2cnc3ccccc32)n1CCc1ccccc1	bovine MsrA act 8.8 | MsrA act confirm inactive
COc1nccc(C(F)(F)F)c1C(=O)NC(=O)Nc1ccccc1	bovine MsrA act 9.5 | MsrA act confirm inactive
CC(C)(C)C(=O)N1CCC2CC1c1cc(-c3ccc4c(c3)OCO4)ccc12 (centres undefined)	none
OC12CCCCC1C(c1ccc3c(c1)OCO3)N(Cc1ccc(F)cc1)CC2 (centres undefined)	bovine MsrA act 9.5 | MsrA act confirm inactive
O=C(Nc1cccc(F)c1)c1cccc2c1C(=O)N(C1CCCCC1)C2	none
CCOC(=O)Cn1c(=O)c2c(nc3n2CCCCN3c2ccc(OCC)cc2)n(C)c1=O	bovine MsrA act 8.0 | MsrA act confirm inactive
O=C(O)C1=NOC(CNC(=O)c2ccccc2Cl)C1 (centres undefined)	bovine MsrA act 11.2 | MsrA act confirm inactive
CCC(=O)N1CCc2cc(Br)c(S(=O)(=O)NCc3ccccc3OC)cc21	none (no result: bovine MsrA act, PG9 Ab binder, MsrA inh)
Cc1cccc(C(=O)NC2CCN(C(=O)NCc3ccccc3)CC2)c1	none
CCOC(=O)c1sc(=S)n(-c2ccccc2OC)c1N	bovine MsrA act 8.4 | MsrA act confirm inactive
COc1ccc(CC(=O)NCc2ccc(F)cc2)cc1S(=O)(=O)N1CCOCC1	none
COc1ccc(Cn2cc(CN3[C@H](C)COc4cc(Br)ccc4S3(=O)=O)nn2)cc1	none (no result: bovine MsrA act, PG9 Ab binder, MsrA inh)
CC(=O)c1c(C)n(-c2ccc(Cl)cc2)c2ccc(O)cc12	bovine MsrA act 7.8 | MsrA act confirm inactive
COc1ccc(OCCCN2CCC(C(O)(c3ccccc3)c3ccccc3)CC2)cc1	none (no result: bovine MsrA act)
O=C(O)C1C2CC(C(Br)C2Br)C1C(=O)O (centres undefined)	bovine MsrA act 15.4 | MsrA act confirm inactive
COC(=O)c1cc(-c2cccc(OC(F)(F)F)c2)c(=O)n2c1CCC2	none (no result: bovine MsrA act, PG9 Ab binder, MsrA inh)
COc1ccc(CNS(=O)(=O)/C=C/c2ccc(OC)cc2CNC(=O)OC(C)(C)C)cc1	none (no result: bovine MsrA act, PG9 Ab binder, MsrA inh)
c1ccc(-c2nc(NC3CC3)nc(-n3ccnc3)n2)cc1	bovine MsrA act 14 | MsrA act confirm inactive
CC1(C(=O)NS(=O)(=O)c2ccc(C#N)cc2)CCN1C(=O)Cc1ccccc1Cl (centres undefined)	none
CCOC(=O)CSc1nnc(-c2nnc(SCC(=O)OCC)n2CC)n1CC	bovine MsrA act 7.7 | MsrA act confirm inactive
O=C(CCl)Nc1nc(-c2ccco2)c(-c2ccco2)s1	none
Cc1cc(OCC(=O)Nc2nnc(C3CC3)s2)ccc1C(C)C	bovine MsrA act 11 | MsrA act confirm inactive
COc1cc(-c2nc(=S)[nH][nH]2)cc(OC)c1OC	bovine MsrA act 8.1 | MsrA act confirm 4.8
Cc1ccc(-c2ccc(/C=N/NC(=O)CN3CCCC3)o2)cc1Cl	bovine MsrA act 8.8 | MsrA act confirm inactive

Bioassay records as filed in PubChem.
